# Most compounds without a hit are left out; they make up all but 6.2% or so of the library.
# MARV entry inh = blocks Marburg virus binding to or entry into cells | Marburg virus pseudotyped entry inhibition, cell reporter | Potency, µM (top dose mostly 37.8 µM), for inactives: at the top dose activity change, negative = inhibition, most hits filed as inhibitors | 300,000 tested, 1.8% active | AID 540276; calls by dose curve; tested in HEK293 cells; further: potency means the concentration at half of the fitted maximal effect
# HCMV inh = human cytomegalovirus inhibition; AID 1259415; activity change, negative = inhibition, % at 57.5 µM; HFF cells, HCMV-luciferase reporter, 72 h; active compounds read low; 410,000 tested, 4.5% active; in the data active means activity change below about -60%; inconclusive means no clear call, values can overlap the other calls; inactive means above about -39%
#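 HFF cells seeded 16 h at 37C, treated with compounds, infected with luciferase-reporter HCMV at MOI 1 PFU/cell; luciferase read at 72 h post infection, normalized to buffer-only and Salinomycin controls.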
# Lassa entry inh = Lassa virus entry inhibition. Lassa virus pseudotype entry inhibition, cell reporter. Potency, µM (top dose mostly 37.9 µM), inactives show at the highest dose activity change, negative = inhibition, most hits filed as inhibitors. 300,000 tested, 1.2% active; calls by dose curve; tested in HEK293 cells; further: potency means the concentration at half of the fitted maximal effect; nearly all actives have a fitted effect of over 50% in size
# FMDV antiviral = blocks foot and mouth disease virus | FMDV antiviral cell-based qHTS | 410,000 tested, 1.2% active | AID 1159524 | Potency, µM (doses to about 57.9 µM), for inactives: at the top dose activity change, negative = inhibition, usual class: inhibitors; calls by dose curve; tested in HEK293T cells; further: read-out not given here; potency means the concentration at half of the fitted maximal effect; nearly all actives have a fitted effect of over 45% in size
# * marks the source's active call; other numbers are inactive results; u = inconclusive; x = no result shown; [ ] = another dose, or the depositor's remark. On the % scale 0 is the no-effect control and ±100 the full control effect.
SMILES,MARV entry inh,HCMV inh,Lassa entry inh,FMDV antiviral
Cc1ccc(C)c(N2CCN(CCCNC(=O)Cn3cccc3C(=O)c3ccccc3C)CC2)c1,u,-94*,u,u
O=C1c2ccccc2C(c2nnnn2-c2ccc3c(c2)OCCO3)N1Cc1ccco1 (stereo not given),x,u,x,-12%
CCN(CC)S(=O)(=O)c1cc(NC(=O)CCc2c(C)noc2C)ccc1C,u,16,-15%[46.1 µM],-16%
Cc1csc(C(C)N(C)C(=O)c2cc(NC(=O)C3CCC3)c3c(c2)nc(-c2ccncc2)n3C)n1 (stereo not given),x,x,x,15%
CCc1nc2c(oc3ccccc32)c(=O)[nH]1,u,45,24%,25%
Cc1ccc(-n2[nH]c(C)c(/C=N/NC(=O)c3ccc([N+](=O)[O-])cc3)c2=O)c(C)c1,x,-3,x,x
Cn1c(N)c(C(=O)Nc2ccc(-c3ccccc3)cc2)sc1=S,x,-76*,x,u
CCc1cccc(NC(=O)Cn2c(C(=O)OC)cc3occc32)c1,-1%[46.1 µM],20,x,5%
N#C[C@H](c1ccccc1)C1CCN(S(=O)(=O)CCCCl)CC1,x,-20,x,x
Cc1oc(-c2cccc(Cl)c2)nc1CN1CCC(C(=O)N2CCN(c3ccccn3)CC2)CC1,x,x,x,20µM*
O=C(COC(=O)/C=C/c1ccc(OC(F)F)cc1)NCc1cccs1,9%,-64*,u,-7%
Cc1c(C(=O)Nc2cccnc2)oc2ccc(Br)cc12,5µM*,51,u,62%
CCOC(=O)c1ccc(Nc2nc3nonc3nc2Nc2cccc(C)c2C)cc1,u,-97*,u,u
CN1CCN(C(=O)c2cc(Cl)cc(Cl)c2NC(=O)c2ccco2)CC1,-1%,-33,-6%,-11%
O=C(Nc1ccccn1)c1ccc(CN(c2ccccc2)S(=O)(=O)c2ccccc2)cc1,u,u,u,8%
CCCN1C(=O)/C(=C/c2nc3ccccc3c(=O)[nH]2)c2ccccc21,u,-2,-7%,0%
Cc1cc(OCC(=O)NCC2(N3CCN(C)CC3)CCCCC2)cc(C)c1Cl,u,-82*,-24%[46.1 µM],-4%
COc1ccc(OC)c(NC(=O)CN2C(=O)CC(C)Sc3ccccc32)c1 (stereo not given),1%[46.1 µM],39,x,-19%
CC(C)(C)c1ccc(CSc2nc3c(c(=O)[nH]2)CCCC3)cc1,-6%[46.1 µM],-19,10%[46.1 µM],u
CCN(CC)S(=O)(=O)c1ccc(NC(=O)CCc2c(C)nc3cc(-c4ccc(Cl)cc4)nn3c2C)cc1,u,-76*,u,u
O=C(CCSc1nc2ccccc2s1)N/N=C/c1c(O)ccc2ccccc12,u,-99*,u,-5%
O=C(O)CNC(=O)c1ccccc1I,x,11,x,x
Cc1ccc(NC(=O)CN2C(=O)C3(SCC(=O)N3c3cccc(Cl)c3)c3ccccc32)cc1C (stereo not given),x,-65*,u,-11%
C=CCOc1ccc(CNc2nccs2)cc1OCC,14%,-64*,-5%,-5%
C[C@H]1CN([C@@H](C)CO)C(=O)CCCn2cc(nn2)CO[C@@H]1CN(C)S(=O)(=O)c1ccc(F)cc1,x,-9,x,x
SMILES,MARV entry inh,HCMV inh,Lassa entry inh,FMDV antiviral
CCn1c(SCC(=O)Nc2nccs2)nnc1-c1ccccc1,29%,-14,-17%,15%
COC(=O)C(Cc1ccccc1)N1CCS(=O)(=O)CC1 (stereo not given),17%[46.1 µM],-69*,8%,-4%
Cn1c(=O)n(C)c2cc([N+](=O)[O-])c(N3CCN(C(=O)c4cccc(F)c4)CC3)cc21,-6%[46.1 µM],1,u,u
Cn1cc([N+](=O)[O-])c(C(=O)Nc2ccc3c(C(F)(F)F)cc(=O)oc3c2)n1,x,-99*,x,-17%
COc1cccc(CN2C(=O)C(C)N(C(=O)c3c(F)cccc3F)c3ccccc32)c1 (stereo not given),x,-83*,x,28µM*
O=C(NCc1nnc2n1CCN(Cc1ccccc1C(F)(F)F)CC2)c1ccncc1,x,x,x,-16%
O=C(Nc1ccc(Cn2cccn2)cc1)c1ccc(COc2ccccc2Br)cc1,-14%[46.1 µM],-83*,u,14µM*
CN(C)CCNC(=O)/C(=C/c1ccc(-c2cccc(Cl)c2)o1)NC(=O)c1ccccc1,8.2µM*,12,u,-16%
CC(C)C(NS(C)(=O)=O)c1nnc2n1CCN(Cc1cccc3ncccc13)CC2 (stereo not given),x,x,x,-8%
COc1ccc(OCc2nc3ccccc3[nH]2)cc1,u,62,u,x
Cc1ccc(NC(=O)CSc2nc3c(sc4ccccc43)c(=O)n2CCCC(=O)NC2CCCC2)cc1C,2%[46.1 µM],-6,-21%[46.1 µM],-6%
Cc1ccc2sc3ccc(NC(=O)c4ccccc4Cl)cc3c(=O)c2c1,u,-89*,1%,15%
CNc1cncc(-c2c(OC)cccc2OC)n1,x,-103*,x,-5%
CCOc1ccccc1Nc1nnc(SC(C)C(=O)Nc2nc(-c3ccccc3)cs2)s1 (stereo not given),3.5µM*,-34,6.3µM*,-17%
COc1ccc2c3c(n(C)c2c1)[C@@H](CO)N(C(=O)Cc1ccccn1)CC31CCN(C)CC1,x,0,x,x
O=S(=O)(NCc1nc2cccnc2n1Cc1ccc(F)cc1)c1ccc2c(c1)CCCC2,x,-8,15%[46.1 µM],62%
CCOc1ccccc1CNC(=O)C(C)n1nc(C)c2c(C)n(-c3ccccc3)nc2c1=O (stereo not given),u,u,-23%[46.1 µM],u
COC(CNC(=O)C1CCN(C(=O)c2cc3oc(C)cc3n2Cc2c(F)cccc2Cl)CC1)OC,u,-67*,u,0%
CCn1cc(C(=O)N2CCN(c3cccc(C)c3)C(C)C2)c(=O)c2cc(S(=O)(=O)N3CCOCC3)ccc21 (stereo not given),-6%[46.1 µM],12,5%[46.1 µM],0%
CCN(CC)S(=O)(=O)c1ccc(-c2ccc(S(=O)(=O)N(CC)CC)cc2)cc1,u,-64*,u,u
Cc1nn(Cc2c(F)c(F)c(F)c(F)c2F)c(C)c1NC(=O)c1ccc(COc2ccc(Cl)cc2Cl)o1,u,-81*,u,-10%
Fc1ccccc1CNc1nc(NCC2CC2)nc2ccsc12,x,-87*,x,-39%
COc1cc(C2N=C(N)Nc3nc4ccccc4n32)ccc1OCC(=O)O (stereo not given),-4%[46.1 µM],0,12%[46.1 µM],-15%
C=CC[C@@H]1C=C[C@@H](Oc2ccc(OC)cc2)[C@@H](CO)O1,-15%[14.2 µM],x,x,x
CCCC(=O)N(C1CC(C)C(C#N)(C#N)C1(C#N)C#N)N(C)C (stereo not given),u,-90*,u,16µM*
CCOC(=O)NC1CCc2cc(OC)c(OC)c(OC)c2-c2ccc(SC)c(=O)cc21 (stereo not given),u,-72*,u,0%
O=C(O)C1=CC(=C(c2ccc(O)c(C(=O)O)c2)c2ccc(O)c(C(=O)O)c2)C=CC1=O,0.44µM*,x,u,2%
CCCCn1c(=O)n(CC2CCC(C(=O)NCCCOC)CC2)c(=O)c2sccc21 (stereo not given),x,5,u,-12%

# Screening results as filed in PubChem.
